Assay results reported in PubChem BioAssay AID652175 (National Center for Advancing Translational Sciences (NCATS), 2013).
Results filed as inconclusive are left out. Active and inactive are the calls of the source. Calls come from the whole dose curve; as a rule, active = well fitted inhibition curve with a large enough effect; inconclusive = small, poorly fitted or top-dose-only effect; inactive = no such curve, though single readings can be large or run the other way.

Experiment: qHTS Assay for Lipid Storage Modulators: S3 Assay against Probe and Analogs
Conditions: Drosophila S3 cells, BODIPY lipid droplet fluorescence, 18-24 h, oleic acid added to induce droplets; series mostly up to 46.1 µM; activity, negative = lipid storage inhibition: at the top concentration
From the text: Storing lipids as a reservoir for energy or the anabolism of elementary metabolites is a common feature of probably all cells and is conserved from bacteria to humans. The universal cellular lipid storage organelle is the so-called lipid storage droplet (LD). Although ubiquitous, LDs share a simple structure composed of a hydrophobic core that harbors the storage lipids, which is shielded by a droplet-specific phospholipid monolayer to which proteins are attached. The current model of LD biogenesis involves an incorporation of the lipid core into the membrane leaflets of the endoplasmic reticulum (ER) followed by a subsequent budding-like maturation of a LD, which ultimately pinches off. Once released, LD volume can increase by localized lipogenesis or fusion of existing droplets. Storage lipids are re-mobilized enzymatically by lipase activity. Lipase regulation in the adipocyte is heavily studied and involves multiple components including catecholamine signaling, the LD-associated proteins Perilipin and comparative gene identification-58 (CGI-58) and at least two lipases named hormone sensitive lipase (HSL) and adipocyte triglyceride lipase (ATGL). LD regulation outside of the adipocyte is poorly understood and only few components are known. However, there is an urgent need to learn more about ectopic fat depots as mislocalized storage of lipids, for example in the liver or muscle, is an eminent health problem associated with insulin resistance or the metabolic syndrome. We developed a laser-scanning cytometer assay to enable 1,536-well screening and combined the results of the small molecules screen with an RNAi database based on lipid storage. In this assay we tested analogs of the probe against the original qHTS assay, which involved drosophila melanogaster cells (S3), to see if these small molecules could disrupt lipid storage. NIH Molecular Libraries Probe Production Centers Network [MLPCN] NIH Chemical Genomics Center [NCGC] MLPCN Grant: MH085686 Assay Submitter (PI): Mathias Beller, Max-Planck-Institut fur Biophysikalische Chemie
qHTS was performed with embryonic Drosophila S3 cells (Bloomington Drosophila Genomics Resource Center [DGRC]). We dispensed 4 uL of cells at 1.25 x 10^6 cells/mL into LoBase Aurora COC 1,536-well plates (black walled, clear bottom) with a bottle-valve solenoid-based dispenser (Aurora) to obtain 5,000 cells/well. Triacsin C (Sigma-Aldrich T-4540), an inhibitor of long-chain fatty acyl CoA synthetase that blocks synthesis of triglycerides, was used as a positive control for lipid under-storage. A total of 23 nL of compounds dissolved in DMSO at different concentrations were transferred to the assay plates using a Kalypsys pin tool equipped with a 1,536-pin array containing 10-nL slotted pins (FP1S10, 0.457-mm diameter, 50.8 mm long; V&P Scientific). The final DMSO concentration was 0.46%. One microliter of oleic acid at 400 uM (Calbiochem, #4954) was added to induce lipid droplet formation in the cells, and the plates were lidded with stainless steel rubber gasket lined lids containing pinholes. After 18-24 h incubation at 25 0C and 95% humidity, 4 uL of the BODIPY lipid dye 493/503 (1:2000, Molecular Probes) and the Cell Tracker Red CMTPX dye (Life Technologies, # 34552) were added to the wells to stain lipid droplets and enumerate cell number, respectively. Fluorescence was detected by excitation of the fluorophores with a 488-nm laser on an Acumen Explorer (TTP Lab Tech). The total intensity in channel 1 (500-530 nm) reflected lipid droplet accumulation. Cells were detected using channel 3 (575-640 nm) with 5-um width and 100-um depth filters. The ratio of the total intensity in PMT channel 1 over total intensity of channel 3 was also calculated. Percent activity was computed relative to an internal control (100% inhibited lipid droplet deposition due to the presence of 20 uM Triacsin C), which was added to 32 wells/plate.

SMILES	activity, negative = lipid storage inhibition	Potency
Cc1cn(-c2cc(NC(=O)c3ccc(C)c(Nc4nccc(-c5cccnc5)n4)c3)cc(C(F)(F)F)c2)cn1	110% (inactive)	
CCOc1ccc(CCNC(=O)c2ccc(C3(C(F)(F)F)N=N3)cc2)cc1OCC	-76.7% (inactive)	
O=C(NCCc1ccc2c(c1)OCO2)c1cc2sccc2[nH]1	217% [at 38.8 µM] (inactive)	
O=C(NC1CCCc2c1cnn2-c1ccc(F)cc1F)c1ccncc1 (stereo not given)	-80% (inactive)	
Cc1cccc(-c2ccc3ncnc(NCc4cccc(F)c4)c3c2)c1	-96.7% (inactive)	
CCOc1ccc(CCNC(=O)c2cc3sccc3n2Cc2ccc(Cl)c(F)c2)cc1OCC		5.9 nM (active)
Cc1cc(SCc2sc(-c3ccc(C(F)(F)F)cc3)nc2C)ccc1OCC(=O)O	73.3% (inactive)	
CCOC(=O)C1CCN(C(=O)CNC(=O)Nc2ccccc2Cl)CC1	-20% (inactive)	
COc1cc(C)c(Sc2cnc(NC(=O)c3ccc(CNC(C)C(C)(C)C)cc3)s2)cc1C(=O)N1CCN(C(C)=O)CC1 (stereo not given)	120% (inactive)	
CCOc1ccc(CCNC(=O)c2cc3sccc3[nH]2)cc1OCC	83.3% (inactive)	
CCOC(=O)C1CCN(C(=O)C(C)(C)NC(=O)Nc2ccc3ccccc3c2)CC1		4690 nM (active)
CCOc1ccc(CCNC(=O)c2ccc(N3N=C(C)CC3=O)cc2)cc1OCC	80% (inactive)	
CC(C)(C)OC(=O)NCCOCCOCCOc1cccc(-n2ncc3c2CCCC3NC(=O)c2ccccn2)c1 (stereo not given)		18.7 nM (active)
CCOc1ccc(CCNC(=O)c2cc3ccccc3n2Cc2ccc(Cl)c(F)c2)cc1OCC		5.9 nM (active)
CCOc1ccc(CCNC(=O)c2ccnn2Cc2cccc(C)c2)cc1OCC	-100% (inactive)	
CCOc1ccc(CCNC(=O)CN(C)C)cc1OCC	73.3% (inactive)	
O=C(Cc1ccccc1)NC1CCCc2c1cnn2-c1ccc(F)cc1F (stereo not given)	30% (inactive)	
CCOC(=O)C1CCN(C(=O)C(C)(C)NC(=O)Nc2cccc(C(=O)OC)c2)CC1	-6.67% (inactive)	
Cc1cc2c(cc1C1(c3ccc(C(=O)O)cc3)CC1)C(C)(C)CCC2(C)C	53.3% (inactive)	
CCOC(=O)C1CCN(C(=O)C(C)(C)NC(=O)Nc2cccc(-c3csc(C)n3)c2)CC1	6.67% (inactive)	

SMILES	activity, negative = lipid storage inhibition	Potency
CC1=C(C(=O)NC2CCCc3c2cnn3-c2ccc(F)cc2F)OCCO1 (stereo not given)		59 nM (active)
CCOc1ccc(CCNC(=O)c2ccccn2)cc1OCC	180% (inactive)	
CCOC(=O)C1CCN(C(=O)C(C)(C)NC(=O)Nc2ccc([N+](=O)[O-])cc2)CC1	-60% (inactive)	
CCOc1ccc(CCNC(=O)c2cc3ccccc3n2Cc2cc(C)cc(C)n2)cc1OCC		16.6 nM (active)
CC(C)(C)OC(=O)NCCOCCOCCOc1ccc(-n2ncc3c2CCCC3NC(=O)c2ccccn2)cc1 (stereo not given)		9.3 nM (active)
O=C(NC1CCCc2c1cnn2-c1cccc(O)c1)c1ccccn1 (stereo not given)		41.8 nM (active)
CC(C)(C)OC(=O)N1CCCCC1C(=O)NC1CCCc2c1cnn2-c1ccc(F)cc1F (stereo not given)	26.7% (inactive)	
C[C@@H](NCCCc1cccc(C(F)(F)F)c1)c1cccc2ccccc12	-103% (inactive)	
CCOC(=O)C1CCN(C(=O)C2(NC(=O)Nc3ccccc3Cl)CC2)CC1	-60% (inactive)	
O=C(NC1CCCc2c1cnn2-c1ccc(F)cc1F)c1ccc(C2(C(F)(F)F)N=N2)cc1 (stereo not given)		7430 nM (active)
O=C(NC1CCCc2c1cnn2-c1ccc(F)cc1F)c1ccc(C(=O)c2ccccc2)cc1 (stereo not given)	40% (inactive)	
CCOc1cc2c(cc1OCC)CN(C(=O)c1cc3sccc3n1Cc1ccccc1)CC2		1320 nM (active)
CCOc1cc(CCNC(=O)c2cc3sccc3n2Cc2ccccc2)cc(F)c1OCC		33.2 nM (active)
COc1cc(Nc2ncc(F)c(Nc3ccc4c(n3)NC(=O)C(C)(C)O4)n2)cc(OC)c1OC	-83.3% (inactive)	
CCOc1ccc(CCNC(=O)c2cccs2)cc1OCC	-6.67% (inactive)	
O=C(NC1CCCc2c1cnn2-c1ccc(F)cc1F)c1ccsc1 (stereo not given)		11.8 nM (active)
CCOC(=O)C1CCN(C(=O)C(C)(C)NC(=O)Nc2ccc(Cl)cc2Cl)CC1		1480 nM (active)
CCOc1ccc(CCNC(=O)c2csc(Br)n2)cc1OCC	140% [at 38.8 µM] (inactive)	
O=C(NCCc1ccc(O)c(O)c1)c1cc2sccc2n1Cc1ccccc1	26.7% (inactive)	
O=C(NC1CCCc2c1cnn2-c1ccc(F)cc1F)c1cnon1 (stereo not given)	3.33% (inactive)	
